Source: PubChem
A selection: hits, their analogues and other compounds. The true share with any hit is near 1.9%.
ZTA DNA inh = ZTA (EBV) inhibition in EBNA-1 counter-screen. inhibition, % at 11 µM. AID 2234. actives 0.15% (n = 320,000). P03206. ZTA-DNA binding, fluorescence polarization; in the data active = inhibition above about 33%
p47phox inh = inhibitors of human p47phox binding | p47phox/p22phox peptide binding, fluorescence polarization, 2 h | inhibition, % at 24.7 µM | actives 0.53% (n = 220,000) | AID 1274;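 active = inhibition above about 30%, limit read from the data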;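 note: 0% = p47phox with labelled peptide and 100% = labelled peptide alone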
Target sequence (P14598 whole entry, looked up): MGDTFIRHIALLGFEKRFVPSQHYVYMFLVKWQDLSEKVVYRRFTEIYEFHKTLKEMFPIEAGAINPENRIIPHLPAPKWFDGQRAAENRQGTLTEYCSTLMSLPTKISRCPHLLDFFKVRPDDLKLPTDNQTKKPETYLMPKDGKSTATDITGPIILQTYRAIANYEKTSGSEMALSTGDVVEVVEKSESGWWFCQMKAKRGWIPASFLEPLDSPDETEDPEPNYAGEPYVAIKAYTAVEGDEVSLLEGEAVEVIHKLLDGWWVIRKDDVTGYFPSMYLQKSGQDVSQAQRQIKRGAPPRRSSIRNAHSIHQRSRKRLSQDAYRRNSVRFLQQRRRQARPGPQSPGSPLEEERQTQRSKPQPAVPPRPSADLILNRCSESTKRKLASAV
Rev-erbA mod = modulators of human Rev-erb alpha DNA binding; P20393; Rev-erbα–FITC-DNA binding, fluorescence polarization, 90 min; activity, % at 10 µM; actives 0.79% (n = 370,000);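 active = activity above about 14%, limit read from the data; passing the limit was not always enough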;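 note: 0% = DMSO wells with 35 nM protein and 100% = DMSO wells with 750 nM protein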
EBNA-1 inhibitor = blocks EBNA-1 binding to DNA; EBNA-1 DNA binding, fluorescence polarization; inhibition, % at 14.8 µM; actives 0.34% (n = 300,000); in the data active = inhibition above about 28%
PG9 binder = small molecules binding HIV-1 gp120 antibody PG9; TR-FRET gp120-PG9 antibody binding; inhibition, % at 6.7 µM; actives 0.43% (n = 360,000); in the data active = inhibition above about 8.5%
aDG glyco up = increases alpha dystroglycan glycosylation; Pro5-aDG cells, alpha-DG glycosylation AlphaScreen (IIH6); 0% Pro5, 100% B10-LARGE cell signal; activation, % at 10 µM; actives 0.22% (n = 360,000);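 active = activation of at least 8% versus controls, or a plate z-score of at least 8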;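 note: Pro5 are CHO cells carrying HIG-tagged alpha-DG that lacks glycosylation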
ZTA inh confirm = confirmation of Epstein-Barr virus ZTA DNA binding inhibitors; shares compounds with ZTA DNA inh; actives 30% (n = 320); Zta-ZRE DNA binding, fluorescence polarization; inhibition, % at 11.1 µM;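 active = mean inhibition across triplicate runs above the hit threshold derived for the original primary screen, cut at about 33% in these data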;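 note: 0% = Zta with DMSO and 100% = wells lacking Zta protein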
EBNA1 counter = counter-screen for ZTA inhibitors: EBNA-1 DNA binding inhibition | fluorescence polarization | inhibition, % at 14.8 µM | 320 tested, under 10 active | AID 2362 | shares compounds with ZTA DNA inh; call rule not given here
The depositor's hits bear a star; . = no result given; + = active, no number.

SMILES | ZTA DNA inh | p47phox inh | Rev-erbA mod | EBNA-1 inhibitor | PG9 binder | aDG glyco up | ZTA inh confirm | EBNA1 counter
COCCCNC(=O)C[C@H]1C[C@@]2(C(=O)OC)C(=C[C@H](C(C)C)O[C@@H]2C2CC2)N(Cc2ccc(Cl)cc2Cl)C1=O | . | . | 0.1 | . | . | . | . | .
CCOc1ccc(S(=O)(=O)N2CCOCC2)cc1NC(=O)C1CSC2(C)CCC(=O)N12 (stereo not given) | -17.5 | . | -3.3 | 0.4 | 0.2 | -0.3 | . | .
CN(CC(=O)Nc1ccc(Cl)c(Cl)c1)CC(=O)Nc1ccc2c(c1)OCO2 | + | . | -2.9 | . | -0.6 | 0.0 | -2.2 | -6.9
CCCCc1ccc(NC(=S)Nc2ccc(Nc3ccc(OC)cc3)cc2)cc1 | -22.0 | -6.5 | 12.3 | -4.7 | -3.4 | -0.4 | . | .
COc1cc(-c2c(C(=O)c3ccccc3)[nH]c(N)c2C(N)=O)ccc1O | . | . | 3.9 | . | . | . | . | .
CCCCC(CC)COC(=O)c1ccc(Nc2nc(Nc3ccc(C(=O)OCC(CC)CCCC)cc3)nc(Nc3ccc(C(=O)OCC(CC)CCCC)cc3)n2)cc1 (stereo not given) | . | . | 7.2 | . | . | . | . | .
COC(=O)c1ccc(CNC(=O)CNC(=O)c2sc3ccccc3c2Cl)cc1 | 83.0* | . | 2.0 | 6.4 | -1.6 | 0.0 | 69.5* | 15.6
O=C(NC1CCCCN(Cc2cccc(F)c2)C1=O)c1cccc(F)c1 (stereo not given) | . | . | 4.0 | . | . | . | . | .
COc1ccccc1CN1C[C@@H]2C[C@@H](c3ccc(C)cc3)N3CCC[C@@]23C1=O | -19.5 | -3.1 | 4.4 | -9.7 | -1.4 | 0.3 | . | .
Oc1[nH]c2ccccc2c1N=Nc1ccccn1 | . | . | -30.2 | . | -4.9 | 0.0 | . | .
O=c1c2ccccc2n(Cc2ccccc2)n1[C@@H](Cc1ccccc1)Cn1cc(-c2ccc(-c3ccccc3)cc2)nn1 | . | . | -2.6 | . | . | . | . | .
Cc1cccc2c1NC(C)CC2C (stereo not given) | 97.4* | -6.9 | 1.8 | 20.7 | -0.6 | 0.7 | 11.9 | -7.2
O=c1c(Cl)c(Cl)cnn1Cc1ccccc1Cl | 34.2* | 1.5 | -4.4 | 3.5 | -2.9 | . | 4.4 | -0.7
O=C1Nc2ccc(Br)cc2/C1=C/c1ccc(C(=O)O)cc1 | 34.3* | . | . | 1.6 | . | . | 46.3* | 3.9
CC(C)=CCc1c2c(c3occ(-c4ccc(O)cc4)c(=O)c3c1O)C=CC(C)(C)O2 | 35.4* | -21.7 | 1.1 | 1.7 | 1.1 | -0.2 | 9.3 | 1.6
Cc1ccc(S(=O)(=O)/N=C2\C=C(Nc3cccc(C(=O)O)c3)C(=O)c3ccccc32)cc1 | 33.3* | . | -2.8 | 1.6 | -8.8 | -0.1 | 35.5* | -14.5
COCCCNC(=O)C[C@H]1C[C@@]2(C(=O)OC)C(=C[C@H](C(C)C)O[C@@H]2C2CC2)N(CCC2=CCCCC2)C1=O | . | . | 3.0 | . | . | . | . | .
Cc1ccc2oc(=O)c3cnn(CC(=O)NCCN(C)C)c3c2c1 | -19.4 | -8.9 | 6.9 | 3.4 | -1.9 | 1.9 | . | .
CC(=O)Nc1ccc(C(=O)CSc2nnc3scc(-c4ccccc4)n23)cc1 | 2.2 | -6.1 | 4.0 | 1.8 | -14.2 | -0.1 | . | .
CCC(Oc1ccccc1)C(=O)Nc1nc2ccccc2[nH]1 (stereo not given) | 37.5* | -10.9 | 6.7 | -7.3 | 0.1 | 0.0 | 3.3 | -1.4
COCCn1c(SCc2nc(N)nc(Nc3ccccc3C)n2)nc2ccccc2c1=O | 7.0 | 1.4 | 5.1 | 1.3 | . | 0.0 | . | .
NC(=O)CSc1nc2sc3c(c2c2ncnn12)CCCC3 | 37.6* | -25.8 | 1.4 | -3.5 | -3.0 | 0.0 | 6.4 | 3.1
O=C(O)CSc1ncnc2sc3c(c12)CCCC3 | -14.5 | -10.7 | 2.2 | -1.3 | 2.7 | -0.2 | . | .
NC(=O)c1ccc(NC(=O)CSc2nnc(-c3ccc4c(c3)OCO4)o2)cc1 | 34.5* | . | -14.4 | . | 5.6 | -0.2 | 18.0 | 5.6
O=C(CCN1C(=O)/C(=C\c2ccco2)SC1=S)Nc1ccc(C(=O)O)c(O)c1 | 44.4* | . | -10.3 | -0.9 | -3.8 | 0.1 | 9.1 | 7.0
c1ccc(-n2ncc3c(N4CCN(c5ccccn5)CC4)nc(N4CCCCCC4)nc32)cc1 | 40.1* | -1.4 | -0.4 | 6.4 | -0.4 | -0.3 | 0.8 | -5.4
Cc1ccc(S(=O)(=O)/N=C2/NC(=O)/C(=C/c3cc([N+](=O)[O-])ccc3O)S2)cc1 | 34.0* | . | 1.2 | -6.8 | 1.6 | 0.2 | 41.3* | -1.1
CCOC(=O)c1cnc2c(ccc3ccccc32)c1NCCO | -20.5 | -14.6 | -2.8 | -6.1 | -0.5 | 0.4 | . | .
